# Screening data (PubChem)
# Most compounds without a hit are left out; they make up all but 2% or so of the library.
# DAGLB inh – DAGLB lipase inhibitors, primary screen, biochemical, fluorescence, HTS. Diacylglycerol lipase-beta (Homo sapiens), Q8NCG7. HEK293T DAGLB membrane lysate, EnzChek fluorogenic substrate. inhibition, % at 5.17 µM. 340,000 compounds, 0.059% hits. AID 504411, 2011; in the data active = inhibition above about 34%;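 note: 0% = enzyme with vehicle and 100% = wells lacking enzyme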
# NadD inh – inhibitors of S. aureus NadD, primary screen, biochemical, colorimetric, uHTS; Nicotinate-nucleotide adenylyltransferase NadD (Staphylococcus aureus N315); inhibition, % at 20 µM; purified NadD enzyme, colorimetric absorbance read-out; 360,000 compounds, 0.78% hits; in the data active = inhibition above about 26%
# ARNT TACC3 PPI – disruptors of ARNT/TACC3 protein interaction, primary screen, biochemical, AlphaScreen, single concentration. Transforming acidic coiled-coil-containing protein 3 (Homo sapiens), Q9Y6A5. 390,000 compounds, 0.66% hits. AlphaScreen His-ARNT PAS-B/GST-TACC3 binding, luminescence; TACC3 fragment carries E629A point mutation. inhibition, % at 9.99 µM;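 active = mean inhibition of replicates at least 50% and at least half of replicates each reaching 50%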;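 note: 0% = complete ARNT plus TACC3 wells and 100% = ARNT alone without TACC3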
# Neddyl block – inhibitors of cullin neddylation, primary screen, biochemical, TR-FRET, uHTS, NAE and Ubc12. inhibition, % at 25 µM. AID 651699, 2012. 360,000 compounds, 0.58% hits; in the data active = inhibition above about 36%
# Target sequence (P61081 whole entry, looked up): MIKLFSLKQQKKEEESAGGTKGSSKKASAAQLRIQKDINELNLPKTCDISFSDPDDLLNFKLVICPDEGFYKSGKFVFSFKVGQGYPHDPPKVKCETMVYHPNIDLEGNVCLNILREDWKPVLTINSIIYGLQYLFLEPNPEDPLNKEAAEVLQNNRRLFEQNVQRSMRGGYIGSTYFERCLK
# Target sequence (Q13564 whole entry, looked up): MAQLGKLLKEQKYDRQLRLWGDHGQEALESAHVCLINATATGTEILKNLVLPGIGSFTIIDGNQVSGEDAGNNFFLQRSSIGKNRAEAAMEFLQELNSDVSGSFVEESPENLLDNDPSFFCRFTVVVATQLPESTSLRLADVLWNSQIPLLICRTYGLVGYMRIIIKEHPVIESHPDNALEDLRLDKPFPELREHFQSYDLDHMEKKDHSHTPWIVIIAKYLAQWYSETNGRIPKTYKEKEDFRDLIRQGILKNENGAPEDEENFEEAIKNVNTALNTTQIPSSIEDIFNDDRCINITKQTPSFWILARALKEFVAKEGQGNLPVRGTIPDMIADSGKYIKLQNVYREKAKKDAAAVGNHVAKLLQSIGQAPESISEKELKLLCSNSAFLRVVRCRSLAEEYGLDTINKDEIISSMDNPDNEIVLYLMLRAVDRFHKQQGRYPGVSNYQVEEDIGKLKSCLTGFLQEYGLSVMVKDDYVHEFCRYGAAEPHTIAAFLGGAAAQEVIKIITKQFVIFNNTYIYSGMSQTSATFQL
# HGIII-sPLA2 inh – human group III sPLA2 inhibitors, primary screen, biochemical, QFRET, BODIPY PC-A2 liposome substrate. QFRET BODIPY PC-A2 liposome hydrolysis, fluorescence. 370,000 compounds, 0.56% hits. inhibition, % at 12.2 µM. Group 3 secretory phospholipase A2 (Homo sapiens), Q9NZ20. AID 743126, 2013;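 active = inhibition above mean plus 3 SD of compounds lying within the high and low control bounds, cut at about 19% in these data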;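 note: 0% = median of test compound wells and 100% = no enzyme DMSO wells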
# NadD inh conf – inhibitors of S. aureus NadD, confirmation, biochemical, colorimetric, single concentration. shares compounds with NadD inh. purified S. aureus NadD, colorimetric enzyme assay. inhibition, % at 20 µM. 2,000 compounds, 13% hits. AID 624309, 2012; in the data active = inhibition mostly above about 42%, no sharp cut-off; inactive = mostly below about 42%
# * marks the source's active call; other numbers are inactive results; / = not tested or not shown.
SMILES,DAGLB inh,NadD inh,ARNT TACC3 PPI,Neddyl block,HGIII-sPLA2 inh,NadD inh conf
CCOC(=O)C1CCN(Cc2ccccc2C(F)(F)F)CC1,-4,-1,-31,-3,3,/
C#CCCc1cocc1/C=[N+](\[O-])c1ccc(C(=O)OCC)cc1,-3,42*,-1,-5,-4,31
Cc1cc(C)n2nc(C(=O)N/N=C/c3c4ccccc4cc4ccccc34)nc2n1,2,29*,3,29,-5,15
Cc1nn(-c2ccccc2)c2nc(-c3ccccc3)cc(C(=O)N3CCOCC3)c12,-4,-17,-8,/,-22,/
CC(C)C#Cc1cnc2c(c1)C(=O)N([C@H](C)CO)C[C@H](C)[C@@H](CN(C)C(=O)c1ccc3c(c1)OCO3)O2,/,/,6,/,/,/
C[C@@H]1CN([C@@H](C)CO)C(=O)c2cccc(NC(=O)Nc3ccc(C(F)(F)F)cc3)c2O[C@H]1CN(C)S(C)(=O)=O,/,/,-6,/,/,/
COc1ccc(CN(C)C[C@H]2OCCCC[C@@H](C)Oc3ccc(N(C)C)cc3C(=O)N([C@@H](C)CO)C[C@@H]2C)cc1,/,/,0,/,/,/
COc1ccc(NC(=O)Nc2ccc3c(c2)C(=O)N([C@H](C)CO)C[C@H](C)[C@H](CN(C)C(=O)CCC(F)(F)F)OCCCC[C@@H](C)O3)cc1,/,/,-6,/,/,/
COc1ccc(NC(=O)N[C@H]2CC[C@H](CCNC(=O)Cc3ccncc3)O[C@@H]2CO)cc1,/,/,-10,/,/,/
COCCn1c(SCc2ccccc2F)nc2ccccc2c1=O,-4,-5,-8,4,6,/
Cc1cc2nc(-c3cccc(Br)c3)c(Cc3cccc(Cl)c3)n2c(C)c1Br,/,35*,/,-61,-19,15
CC=Cc1ccc2n(c1=O)C[C@@H]1[C@@H](CO)[C@H](C(=O)Nc3ccccc3)N(CC3CCCC3)[C@H]21 (mixture of isomers),/,/,8,/,/,/
COc1cc(OC)cc(C(=O)Nn2cc(C(=O)Nc3ccccc3F)c3ccccc3c2=O)c1,1,9,/,1,-15,/
Cc1cc(Br)cc2c(C(=O)Nc3c(C)n(C)n(-c4ccccc4)c3=O)cc(-c3cccs3)nc12,0,30*,0,-33,3,10
CCN(CC)S(=O)(=O)c1ccc(C(=O)Nc2nnc(NC(=S)Nc3ccccc3)s2)cc1,2,47*,4,-50,1,22
CN(C)S(=O)(=O)c1cccc(-c2nn(-c3ccccc3)cc2/C=C(\C#N)c2nc3ccccc3[nH]2)c1,-2,37*,-15,/,-1,30
OCCCn1c(C2CCCN2c2nc(-c3ccc(F)cc3)cs2)nc2cc(Cl)c(N3CCCCC3)cc21 (configuration not stated),1,33*,-4,-10,7,5
O=C(Nc1ccc(Cl)cc1)c1nc[nH]c1C(=O)NCCCCNC(=O)c1[nH]cnc1C(=O)Nc1ccc(Cl)cc1,-1,30*,-5,/,8,6
Cc1ccc(-c2cc(-c3ccc(F)cc3)c(C#N)c(N)n2)o1,8,65*,/,53*,-2,9
CSC(=S)N/N=C/c1ccc(Br)cc1,-3,2,2,0,14,/
COc1ccc(CCNC(=O)c2oc3ccc(OC)cc3c2C)cc1,-6,-7,17,8,-8,/
CO[C@@H]1CN(C)C(=O)c2ccc(NC(C)=O)cc2OC[C@H](C)N(Cc2ccncc2)C[C@H]1C,/,/,-7,/,/,/
NC(CSC(c1ccccc1)(c1ccccc1)c1ccc2c(c1)OCO2)C(=O)O (configuration not stated),1,31*,/,0,-8,33
COc1ccc(-c2cn(C[C@@H](Cc3ccccc3)NC(=O)Nc3ccccc3)nn2)cc1OC,/,/,1,/,/,/
Cc1nnc(SCC2=C(C(=O)O)N3C(=O)C(NC(=O)COc4ccccc4)C3SC2)s1 (configuration not stated),3,7,1,8,14,/
SMILES,DAGLB inh,NadD inh,ARNT TACC3 PPI,Neddyl block,HGIII-sPLA2 inh,NadD inh conf
CC(C)[C@H](NC(=O)c1ccccc1Cl)C(=O)Nc1ccc(S(=O)(=O)Nc2nccs2)cc1,3,8,-5,1,-41,/
CC(C)(C)NC(=O)C(=O)NNC(=O)c1cccc(Br)c1,2,0,-3,6,-6,/
CCCSc1nnc(NC(=O)c2sc3nc(-c4cccs4)ccc3c2N)s1,4,37*,-5,26,-11,10
CC1CCc2c(sc(NC(=O)COC(=O)c3ccc(NC(=O)CC#N)cc3)c2C#N)C1 (configuration not stated),-3,36*,-6,-8,-50,17
Cc1ccc(NC(=O)CN2C(=O)N/C(=C/c3ccccc3OCc3cccc(C(=O)O)c3)C2=O)cc1,4,15,8,1,-42,/
CCCCC1=CC2=CC(=O)C(C)(OC(=O)CCc3ccccc3)C(=O)C2=CO1 (configuration not stated),10,66*,-1,-7,-3,39*
C[C@@H]1CN([C@@H](C)CO)C(=O)c2cc(Br)cnc2O[C@H]1CN(C)CC1CCCC1,/,/,-2,/,/,/
O=c1[nH]c2ccc(Cl)cc2c(-c2ccccc2)c1SC(=S)N1CCCCC1,6,37*,2,8,-13,7
CN1C(=O)c2cc(NC(=O)c3ccc(F)c(F)c3)ccc2OC[C@H]2O[C@H](CC(=O)N[C@H]3CCN(Cc4ccccc4)C3)CC[C@@H]21,/,/,0,/,/,/
O=C(Nc1cc(S(=O)(=O)Nc2ccc(Cl)cc2)ccc1O)c1ccc(S(=O)(=O)N2CCCCCC2)cc1,20,44*,-7,-8,-16,34
Cc1cccn2c(=O)c3cc(S(=O)(=O)c4ccc(F)cc4)c(=N)n(Cc4ccco4)c3nc12,-3,35*,-3,/,-1,7
CCC(C)C(=O)Nc1nc(C)c(-c2csc(Nc3cc(Cl)ccc3OC)n2)s1 (configuration not stated),0,32*,-8,-18,0,13
CC(C)(C)Nc1nc(C(N)=O)nc(N2CCOCC2)n1,0,12,22,-2,-2,/
CCN(CC)CCCNC1CCS(=O)(=O)C1 (configuration not stated),0,4,-19,-3,1,/
